Substitutions are numbered along the chain they refer to.
Columns and labels:
Test in all cases: yeast three-hybrid, YBZ-1, SC-Leu-His + 0.5 mM 3-AT, 4 days
Conditions in all cases: tags: N-Gal4 AD-HA kept; label: inside an RPR1-promoter hybrid RNA with tandem MS2 sites; ssRNA
PUM1 PUF domain R3-DRQ = PUM1 PUF domain R3-DRQ (Homo sapiens, UniProt Q14671 828-1176, C935D)
In short: (§1)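 A centromeric plasmid in strain YBZ-1 co-expressed Pumilio-1 PUF domain libraries, randomized at the three base-contacting residues of each repeat, with matching RNA elements; the strain carries a LexA–MS2 coat fusion and a HIS3 reporter. After four days on SC-Leu (input) or SC-Leu-His + 0.5 mM 3-AT (selection), the repeat regions were PCR-amplified and Illumina-sequenced. The interaction score is the log change in variant frequency from input to selection, using log2 and a pseudocount of 1 where absent.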

PUM1 PUF domain R4-SRY = PUM1 PUF domain R4-SRY (Homo sapiens, UniProt Q14671 828-1176, N971S;H972R;Q975Y)
In short: as §1

PUM1 PUF domain R8-PWR = PUM1 PUF domain R8-PWR (Homo sapiens, UniProt Q14671 828-1176, N1122P;Y1123W;Q1126R)
In short: as §1

PUM1 PUF domain R5-RMP = PUM1 PUF domain R5-RMP (Homo sapiens, UniProt Q14671 828-1176, C1007R;R1008M;Q1011P)
In short: as §1

PUM1 PUF domain R8-AYK = PUM1 PUF domain R8-AYK (Homo sapiens, UniProt Q14671 828-1176, N1122A;Q1126K)
In short: as §1

PUM1 PUF domain R6-SWA = target: T1, PUM1 PUF domain R6-SWA (Homo sapiens, UniProt Q14671 828-1176, N1043S;Y1044W;Q1047A)
T1 sequence: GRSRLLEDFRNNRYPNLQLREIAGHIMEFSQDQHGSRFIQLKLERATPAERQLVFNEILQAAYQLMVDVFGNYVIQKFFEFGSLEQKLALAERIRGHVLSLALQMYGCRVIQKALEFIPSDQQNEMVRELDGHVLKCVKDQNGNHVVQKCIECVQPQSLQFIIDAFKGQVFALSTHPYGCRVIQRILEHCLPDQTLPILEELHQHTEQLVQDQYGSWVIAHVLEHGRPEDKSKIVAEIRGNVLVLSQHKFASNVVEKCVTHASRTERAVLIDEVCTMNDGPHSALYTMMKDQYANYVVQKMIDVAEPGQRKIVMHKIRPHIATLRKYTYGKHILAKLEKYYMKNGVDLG
In short: as §1

PUM1 PUF domain R2-NRG = PUM1 PUF domain R2-NRG (Homo sapiens, UniProt Q14671 828-1176, Y900R;Q903G)
In short: as §1

PUM1 PUF domain R8-RFL = PUM1 PUF domain R8-RFL (Homo sapiens, UniProt Q14671 828-1176, N1122R;Y1123F;Q1126L)
In short: as §1

PUM1 PUF domain R8-CFK = PUM1 PUF domain R8-CFK (Homo sapiens, UniProt Q14671 828-1176, N1122C;Y1123F;Q1126K)
In short: as §1

PUM1 PUF domain R8-KHY = PUM1 PUF domain R8-KHY (Homo sapiens, UniProt Q14671 828-1176, N1122K;Y1123H;Q1126Y)
In short: as §1

PUM1 PUF domain R3-YRR = PUM1 PUF domain R3-YRR (Homo sapiens, UniProt Q14671 828-1176, C935Y;Q939R)
In short: as §1

PUM1 PUF domain R3-LNG = PUM1 PUF domain R3-LNG (Homo sapiens, UniProt Q14671 828-1176, C935L;R936N;Q939G)
In short: as §1

PUM1 PUF domain R3-GHP = PUM1 PUF domain R3-GHP (Homo sapiens, UniProt Q14671 828-1176, C935G;R936H;Q939P)
In short: as §1

PUM1 PUF domain R3-SCD = PUM1 PUF domain R3-SCD (Homo sapiens, UniProt Q14671 828-1176, C935S;R936C;Q939D)
In short: as §1

PUM1 PUF domain R3-FRC = PUM1 PUF domain R3-FRC (Homo sapiens, UniProt Q14671 828-1176, C935F;Q939C)
In short: as §1

PUM1 PUF domain R3-WCG = PUM1 PUF domain R3-WCG (Homo sapiens, UniProt Q14671 828-1176, C935W;R936C;Q939G)
In short: as §1

PUM1 PUF domain R4-SHP = PUM1 PUF domain R4-SHP (Homo sapiens, UniProt Q14671 828-1176, N971S;Q975P)
In short: as §1

PUM1 PUF domain R6-YWV = target: T2, PUM1 PUF domain R6-YWV (Homo sapiens, UniProt Q14671 828-1176, N1043Y;Y1044W;Q1047V)
T2 sequence: T1 sequence with S216Y, A220V
In short: as §1

Sequence: GGCUAGAACUAGUGGAUCCCCCGGCGCCCGGCGGCUCGAGCCCGGGUAAGUGUAAAUAGUCUGCAUGCCGCCGGGCGCCAUGCCUGCAGGUCGACUCUAGAAAACAUG
- binding signal (PUM1 PUF domain R3-DRQ): 4.43 log2 enrichment (interaction score)
- binding signal (PUM1 PUF domain R4-SRY): 5.27 log2 enrichment (interaction score)
- binding signal (PUM1 PUF domain R8-PWR): 4.27 log2 enrichment (interaction score)
- binding signal (PUM1 PUF domain R5-RMP): 0.45 log2 enrichment (interaction score)
- binding signal (PUM1 PUF domain R8-AYK): 2.5 log2 enrichment (interaction score)
- binding signal (PUM1 PUF domain R6-SWA): 1.55 log2 enrichment (interaction score)
- binding signal (PUM1 PUF domain R2-NRG): 2.44 log2 enrichment (interaction score)
- binding signal (PUM1 PUF domain R8-RFL): 4.7 log2 enrichment (interaction score)

Sequence: GGCUAGAACUAGUGGAUCCCCCGGCGCCCGGCGGCUCGAGCCCGGGUAAGCGUAAAUAGUCUGCAUGCCGCCGGGCGCCAUGCCUGCAGGUCGACUCUAGAAAACAUG
- binding signal (PUM1 PUF domain R8-CFK): 4.21 log2 enrichment (interaction score)
- binding signal (PUM1 PUF domain R8-PWR): 4.3 log2 enrichment (interaction score)
- binding signal (PUM1 PUF domain R8-KHY): 4.22 log2 enrichment (interaction score)
- binding signal (PUM1 PUF domain R8-AYK): 4.11 log2 enrichment (interaction score)
- binding signal (PUM1 PUF domain R8-RFL): 5.36 log2 enrichment (interaction score)

Sequence: GGCUAGAACUAGUGGAUCCCCCGGCGCCCGGCGGCUCGAGCCCGGGUAAGUGUAAUUAGUCUGCAUGCCGCCGGGCGCCAUGCCUGCAGGUCGACUCUAGAAAACAUG
- binding signal (PUM1 PUF domain R3-YRR): 0.22 log2 enrichment (interaction score)
- binding signal (PUM1 PUF domain R3-LNG): 1.7 log2 enrichment (interaction score)
- binding signal (PUM1 PUF domain R3-GHP): 4.31 log2 enrichment (interaction score)

Sequence: GGCUAGAACUAGUGGAUCCCCCGGCGCCCGGCGGCUCGAGCCCGGGUAAGUGUAAGUAGUCUGCAUGCCGCCGGGCGCCAUGCCUGCAGGUCGACUCUAGAAAACAUG
- binding signal (PUM1 PUF domain R3-YRR): 4.01 log2 enrichment (interaction score)
- binding signal (PUM1 PUF domain R3-SCD): 5.61 log2 enrichment (interaction score)
- binding signal (PUM1 PUF domain R3-LNG): 3.21 log2 enrichment (interaction score)
- binding signal (PUM1 PUF domain R3-FRC): 4.65 log2 enrichment (interaction score)
- binding signal (PUM1 PUF domain R3-GHP): 4.47 log2 enrichment (interaction score)
- binding signal (PUM1 PUF domain R3-WCG): 4.13 log2 enrichment (interaction score)

Sequence: GGCUAGAACUAGUGGAUCCCCCGGCGCCCGGCGGCUCGAGCCCGGGUAAGUGUAUAUAGUCUGCAUGCCGCCGGGCGCCAUGCCUGCAGGUCGACUCUAGAAAACAUG
- binding signal (PUM1 PUF domain R4-SRY): 0.46 log2 enrichment (interaction score)
- binding signal (PUM1 PUF domain R4-SHP): 5.36 log2 enrichment (interaction score)

Sequence: GGCUAGAACUAGUGGAUCCCCCGGCGCCCGGCGGCUCGAGCCCGGGUAAGUGUACAUAGUCUGCAUGCCGCCGGGCGCCAUGCCUGCAGGUCGACUCUAGAAAACAUG
- binding signal (PUM1 PUF domain R4-SHP): 5.25 log2 enrichment (interaction score)

Sequence: GGCUAGAACUAGUGGAUCCCCCGGCGCCCGGCGGCUCGAGCCCGGGUAAGUGAAAAUAGUCUGCAUGCCGCCGGGCGCCAUGCCUGCAGGUCGACUCUAGAAAACAUG
- binding signal (PUM1 PUF domain R6-YWV): 4.97 log2 enrichment (interaction score)
- binding signal (PUM1 PUF domain R6-SWA): 3.21 log2 enrichment (interaction score)
